Compounds without any hit were thinned out: in the full panel of roughly 79,000, 15% have a hit. Values without a mark were called inactive. Calls of active or inactive are those of the source. Rule as the data show it: active = growth inhibition above about 70%; inactive = the rest.
How the values were obtained:
[1] = NCI Yeast Anticancer Drug Screen. Data for the rad50 strain (AID 155);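 also: 0% = growth of vehicle-only cultures of the same strain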; details: S. cerevisiae rad50 strain growth inhibition; at 50.0 µM; hits give high values
How it was run: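 Growth of the mutant yeast was measured after compound exposure and referenced to vehicle-treated cultures.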

[2] = NCI Yeast Anticancer Drug Screen. Data for the mec2-1 strain (AID 157); details: S. cerevisiae mec2-1 strain, at 50.0 µM, hits give high values
How it was run: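 Strain: mec2-1 (DNA repair/cell cycle alteration). Compound exposure, then growth measured; inhibition expressed relative to vehicle.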

[3] = NCI Yeast Anticancer Drug Screen. Data for the sgs1 mgt1 strain (AID 161);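 also: 0% = growth of cultures given vehicle only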; details: S. cerevisiae sgs1 mgt1 strain, at 50.0 µM, hits give high values
How it was run: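 Genetically altered yeast, compound exposure, growth inhibition relative to vehicle.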

[4] = NCI Yeast Anticancer Drug Screen. Data for the cln2 rad14 strain (AID 165);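 also: 0% = growth equal to vehicle treated cultures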; details: S. cerevisiae cln2 rad14 strain, at 50.0 µM, hits give high values
How it was run: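 Compounds are applied to the cln2 rad14 yeast strain, and growth is then compared with that of vehicle-treated cultures to give inhibition.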

[5] = NCI Yeast Anticancer Drug Screen. Data for the bub3 strain (AID 167); details: S. cerevisiae bub3 mutant strain, at 50.0 µM, hits give high values
How it was run: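 Whole-cell yeast assay. The mutant strain was incubated with compounds, and growth inhibition was determined by comparison with vehicle-treated cells.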

[6] = NCI Yeast Anticancer Drug Screen. Data for the mlh1 rad18 strain (AID 175); details: S. cerevisiae mlh1 rad18 strain growth inhibition; at 50.0 µM; hits give high values
How it was run: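 Read-out is yeast growth inhibition, calculated against vehicle-only controls. The compound was applied to a strain engineered with DNA damage repair alterations.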

SMILES | growth inhibition [1] | growth inhibition [2] | growth inhibition [3] | growth inhibition [4] | growth inhibition [5] | growth inhibition [6]
CC(=O)NC1CON(C(C)=O)C1=O (stereo unspecified) | 2.75% | 0.65% | -9.85% | -54.4% | 2.7% | -6.75%
CC(C)COC(=O)N1N=NC2C3OC(CC3=O)C21 (stereo unspecified) | -4.7% | -17.1% | -8.1% | 8.8% | -13.2% | -15.7%
Cc1ccc(NC(=O)CSc2nnc(Cc3ccccc3)o2)c(C)c1 | -26.8% | -63.2% | -57.8% | -22.8% | -3.3% | -54.9%
CC(C)CCCC(C)C1CCC2(C)C3=C(CCC12C)C1(C)CCC(O)C(C)(C)C1CC3=O (stereo unspecified) | -0.35% | -0.5% | -18.6% | 1.85% | 2.1% | -5.45%
COc1ccc(NC(=O)C(F)(F)F)cc1 | 9.3% | 3.85% | 10.4% | -2.2% | 0.55% | 1.75%
Clc1nc(N2CCOCC2)c2[nH]cnc2n1 | -5.9% | 5.7% | 3.9% | -6.1% | 8.8% | 6.25%
O=C(CN1CCCCC1)NC(=O)c1ccccc1 | -8.8% | -11.6% | -7.8% | -9.15% | 0.65% | -7.5%
CSC(=S)n1nc(-c2ccccc2)c(N=Nc2cccc(Cl)c2Cl)c1-c1ccccc1 | 90.2% (active) | 95.5% (active) | 94% (active) | 94.5% (active) | 93% (active) | 95.2% (active)
CC(=O)N(Cl)c1ccc(N=Nc2ccccc2)cc1F | 24.5% | 15.1% | 32.5% | -9.7% | -7.7% | 6.8%
CCCCCCCCC(=O)N1SC(NC(=O)OC)=Nc2ccccc21 | 98.2% (active) | 98.2% (active) | 98% (active) | 90.2% (active) | 97% (active) | 98.1% (active)
COC(=O)/C(C#N)=C/c1ccco1 | -34% | 6.65% | -14.2% | 2.5% | -2.05% | -21.6%
Nc1cc(C(=O)O)ccc1Cl | -9.7% | -8.1% | -18.9% | -88.8% | -12.2% | -5.4%
Cc1nc(C)c(C(=O)NNC(=O)C[n+]2ccccc2)cc1C(=O)NNC(=O)C[n+]1ccccc1 | -27.6% | -4.15% | -11.4% | 11.7% | -12.4% | -25.1%
O=C(Nc1ccc(Cl)cc1[N+](=O)[O-])Oc1ccc(-c2ccccc2)cc1Cl | 99.5% (active) | 99.7% (active) | 99.7% (active) | 99% (active) | 99.4% (active) | 99.7% (active)
Cc1ccccc1N=CC(C=O)[N+](=O)[O-] (stereo unspecified) | -1.65% | -9.8% | 0.95% | 4.1% | -4.7% | -5.65%
COc1cc(C(=O)O)c(Cc2ccccc2)c(OC)c1O | 9.8% | 5.95% | 1.05% | 5.6% | 9.05% | -3.2%
O=C(NC1CCCCC1)c1ccccc1Cl | 23.6% | -9.75% | -15.3% | 24.2% | -10.2% | 10.3%
CCOC(=O)N1C2C(c3ccccc3)=NC(C)(C)N2C(c2ccc([N+](=O)[O-])cc2)N1C(=O)OCC (stereo unspecified) | 17.9% | -7% | -4.55% | 15.2% | -2.2% | -2.9%
COC(=O)C1=C(C)C(=O)[C@]23C(CCCC[C@H]12)C(=O)[C@H](C(=O)OC)C3C (stereo partly specified) | -19.7% | -31.2% | -11% | -20.9% | -13.9% | 16.1%
Clc1ccc(/C=N/N2CCN(/N=C/c3ccc(Cl)cc3)CC2)cc1 | -3.1% | -10.3% | -0.2% | -5.35% | 13.2% | -15%
COc1ccc(C(C#N)Cc2ccccc2)c([N+](=O)[O-])c1 (stereo unspecified) | 17.6% | -5.75% | 4.8% | -34.2% | 0.45% | 16.4%

SMILES | growth inhibition [1] | growth inhibition [2] | growth inhibition [3] | growth inhibition [4] | growth inhibition [5] | growth inhibition [6]
O=C(O)COc1ccc(C(=O)/C(SS/C(C(=O)c2ccc(OCC(=O)O)c(Cl)c2Cl)=C2\C=C(c3ccccc3Cl)SS2)=C2/C=C(c3ccccc3Cl)SS2)c(Cl)c1Cl | -20.8% | -29.1% | -6.05% | 7.05% | -19.9% | -27.1%
CNC(=S)N/N=C/c1nc2ccccc2c(=O)n1-c1ccc(Cl)cc1 | 19.6% | 0.75% | 36.6% | 2.55% | -2.5% | 10.2%
O/N=C1/COC(C(F)(F)F)(C(F)(F)F)C1 | -14.3% | -25.4% | -16.9% | -38.2% | -5.7% | -45.5%
O=CNc1ccc(S(=O)(=O)c2ccc(NC=O)cc2)cc1 | 4.05% | -35.7% | 4.75% | 26.6% | 9.9% | -18.1%
CC(C)(O)/C1=C/C=C/CCCCCCCCCC1 | 13.8% | 14.9% | 50.1% | 5.75% | 14.8% | 16.9%
Nc1ccc(CCc2ccc3ccccc3n2)cc1 | 33.2% | -9.25% | 15.9% | 7.9% | -16.2% | 33.5%
O=C1c2ccccc2C(=O)c2c(Cl)cccc21 | 56.6% | 4.7% | -19.2% | -39.5% | -9.35% | 7.35%
Brc1ccccc1C(Nc1nncs1)Nc1nncs1 | 6.6% | -4.35% | -10.7% | -3.1% | -0.25% | 8.35%
Cc1cc[n+](CC(=O)CCc2ccc(C(=O)C[n+]3ccc(C)cc3)cc2)cc1 | 41.1% | -1.85% | 34.3% | -6.4% | -3.95% | 11.1%
CN(C(=O)c1ccncc1)c1ccccc1 | -11.4% | -33.1% | -14.1% | 3.85% | -31.1% | 8.5%
CCOC(=O)c1nnc(C)[nH]c1=O | 13.4% | -5.5% | -14.5% | -43.9% | -2.8% | 15%
CN=c1ncc2nc(-c3ccccc3)c(-c3ccccc3)n(C)c-2n1 | -8.2% | -5.9% | -7.45% | -42% | -3.85% | -24.4%
FC(F)(F)C1(F)C(F)(F)C(F)(F)C(F)(F)C(F)(F)C1(F)F | 16.3% | -39.1% | -4.95% | -96.2% | -24.1% | 27.9%
CC(=O)Nc1ccc(C(O)/C(=N/N)c2nc3ccc(Cl)cc3[nH]c2=O)cc1 (stereo unspecified) | 9.15% | -8.9% | -6% | -1.1% | 5.55% | -26.9%
COc1cccc(-c2cc(=O)c3cccc(CC(=O)O)c3o2)c1 | 5.9% | -4.9% | -11.6% | 2.85% | -2.35% | -30.9%
CC(=O)C1=C(C)Cn2c(=O)c3ccccc3c(=O)n2C1 | -4.7% | -18.5% | -10.7% | 10% | -15.7% | -0.05%
COC(=O)CCSCCC(=O)OC | 1.5% | -0.15% | -8.15% | -8.2% | 1.75% | -1.95%
OCC(O)C(O)C(O)C(O)C(OCc1ccccc1)OCc1ccccc1 (stereo unspecified) | 11.3% | 7.55% | -23.6% | -12.7% | 5.1% | 9.85%
CC[C@@]1(C)CCC2c3ccc(O)cc3CC[C@H]2C1C (stereo partly specified) | -2.1% | -9.1% | 21.4% | 42.6% | -8.75% | -6.6%
CO[Si](C)(OC)c1ccccc1 | -0.6% | -23.8% | -32.1% | 13.2% | -25.8% | 2.75%

From PubChem BioAssay (NCI)
